Screening results: PubChem BioAssay, several laboratories
Compounds with a hit are over-represented: about 2% of the library has one in this group of screens.
Platelet DG rel: inhibitors of platelet dense granule secretion, primary screen, cell-based, MLPCN, human platelets | human platelet-rich plasma, SFLLRN dense granule ATP release, luminescence | hit rate 0.22% among 300,000 | inhibition, %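 (compounds screened at 7.5 µM in platelet-rich plasma)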;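 active = mean replicate score, as percent of positive control, at or above 50; inconclusive = mean below 50 but at least one replicate at or above 50; inactive = mean and every replicate below 50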
Calb FLC: C. albicans growth inhibition with fluconazole, primary screen, CaCi-2 strain, Alamar Blue fluorescence; AID 1979, 2009; hit rate 0.57% among 300,000; growth inhibition, % (no concentration beside the values); C. albicans CaCi-2 (fluconazole-resistant clinical isolate) + fluconazole, 48 h;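 active = growth inhibition above about 58% in most replicates, limit read from the data, passing the limit was not always enough; inconclusive = exactly half the replicates above a set limit; inactive = most replicates below a set limit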;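 note: all wells also contain fluconazole at 8 µg/ml as a sub-toxic cotreatment; 0% = median of DMSO wells and 100% = median of geldanamycin control wells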
SKKanGAS inh: S. pyogenes SKKanGAS growth inhibitors in kanamycin, primary screen, streptokinase expression inhibitor project, SKKanGAS strain, BacTiter-Glo luminescence; inhibition, % at 7.5 µM; AID 1662, 2009; 6 h; hit rate 1.3% among 300,000;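 active = mean replicate score, as percent of positive control median, at least 50; inconclusive = mean below 50 but one replicate at or above 50; inactive = mean and every replicate below 50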;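 note: strain carries kanamycin resistance gene driven by streptokinase promoter and grows in 40 µg/ml kanamycin; loss of luminescence reflects streptokinase promoter inhibition or plain growth inhibition; 0% = median of DMSO wells and 100% = positive control at its reference dose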
CR mimetic SO: reduction of superoxide in aged yeast, primary screen, HTS; S. cerevisiae aged cells, superoxide DHE fluorescence; stronger effect = lower value; superoxide response (% of plate mean), % at 10 µM; hit rate 0.18% among 330,000; AID 2690, 2010;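 active = superoxide response under a set limit, about three screen SD below normal, cut at about 65% in these data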;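 note: yeast aged for seven days with compound at 30 °C before DHE staining; 100% = average MFI of all compound-treated wells on the plate with controls excluded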
PolyA inhibitor: polyadenylation inhibitors in yeast reporter cells, primary screen, luminescence, S. cerevisiae | activity score, % at 12 µM | hit rate 0.02% among 300,000 | S. cerevisiae SKY197-pL101 polyadenylation reporter, beta-gal luminescence; efflux-impaired pdr1/pdr3 knockout yeast; score 100 = 6 SD above DMSO | AID 1875, 2009;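 active = lowest replicate activity score at least 50, where 100 means six control SD above control mean; inconclusive = lowest score under 50 but half or more replicates reach 50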;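 note: yeast exposed to compound for 9 h at 30 °C; higher score means more reporter readthrough which indicates perturbed polyadenylation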
* hit, by the source's call; i = inactive; ? = inconclusive; . = no result given.

SMILES	Platelet DG rel	Calb FLC	SKKanGAS inh	CR mimetic SO	PolyA inhibitor
CC(C)(C)Nc1nc(NN)nc(NC(C)(C)C)n1	28	26	87*	98	5
Cc1[nH]n2c(=O)cc(C(C)C)nc2c1-c1ccccc1	-1	18	9	91	6
CCOC(=O)c1c(-c2ccccc2)oc2cc(CN(C)C)c(O)c(CN(C)C)c12	-9	-3	-2	107	-11
C/C(=N\NC(=O)c1c[nH]c2ccccc12)c1ccccn1	1	-30	17	93	-6
O=C1CC2(CCN(C(=O)C3CC(=O)N(c4ccc(F)cc4)C3)CC2)Oc2ccccc21 (stereo unspecified)	-1	3	-4	123	1
CCOC(=O)c1ccc(NC(=O)CCc2ccc(C)o2)cc1	62*	3	3	107	-9
CSc1cccc(CN(C)C(=O)C2CCC(=O)N(CCCN3CCCC3=O)C2)c1 (stereo unspecified)	-5	-3	-4	101	-5
Cc1ccc(S(=O)(=O)N2CC(C)C(=O)CC2C)cc1 (stereo unspecified)	4	3	0	94	0
COc1ccccc1C(=O)C1CCCN(C(=O)c2cccc(-n3cccn3)c2)C1 (stereo unspecified)	4	-4	-1	93	-14
CC(=O)Nc1ccc(NC(=O)CCc2ccc(C)o2)cc1	-18	5	-5	86	28
COc1ccc(N/C=C/C(=O)c2ccccc2)cc1	56*	-56	-4	102	-1
C[C@]12CC[C@@H]3c4ccc(OC(=O)c5ccccc5)cc4CC[C@H]3[C@@H]1CC[C@@H]2O	-2	.	84*	111	1
CCCn1c(NC(=O)c2ccc(F)cc2)nc2ccccc21	6	-4	26	91	-9
C/C(=N\N1C(=O)CSC1=S)c1ccc(Br)cc1	-4	73*	12	93	0
O=C1c2ccccc2C(=O)c2c1oc(C(F)(F)F)c2C(=O)c1ccccc1	0	-22	106*	i	-86
CCOC(=O)c1c(C)c(C(=O)Nc2ccc3c(c2)OCO3)c(C)n1C	-6	4	1	89	-13
CCN1CCN(C(=O)c2ccc(CSc3ccc(C)cc3)cc2)CC1	3	98*	11	91	-14
Cc1ccc([N+](=O)[O-])cc1-c1[nH]c(-c2ccc(O)c(O)c2)nc1-c1ccccc1	2	112*	21	104	2
Oc1ccc(/C=N/Nc2ccnc3cc(Cl)ccc23)cc1O	8	100*	-4	91	10
CCN=C1S/C(=C/c2ccc(-c3ccc(Cl)cc3C(=O)O)o2)C(=O)N1CC	-5	24	24	113	16
O=C(COc1cccc(Cl)c1)Nc1ccccc1N1CCCCC1	2	-6	66*	100	10
NC(=S)N/N=C/c1ccccc1	-6	9	-4	100	16
COc1cccc(NCc2cc(=O)oc3cc(-c4ccccc4)c(O)cc23)c1	-17	-12	110*	90	21
C[C@@]12C(=O)NCC(=O)N1[C@@H]1c3cc(Br)ccc3OC[C@@H]1[C@@H]2c1ccccc1	.	.	.	79	.
OC[C@H]1O[C@@H](n2cnc3c(NC4CCCC4)ncnc32)[C@H](O)[C@@H]1O	57*	-9	0	109	-21
SMILES	Platelet DG rel	Calb FLC	SKKanGAS inh	CR mimetic SO	PolyA inhibitor
C/C(=N\NC(=O)c1c(Cl)c(C)nn1C)c1cccc(NC(=O)COc2ccccc2)c1	-4	1	12	104	-3
O=c1cc(-c2ccc(O)cc2)oc2c(-c3c(O)cc(O)c4c(=O)cc(-c5ccc(O)cc5)oc34)c(O)cc(O)c12	.	.	.	93	.
CCc1cccc(CC)c1NC(=O)CN1CC(C)SC1=NC1CCCCC1 (stereo unspecified)	-2	6	-10	109	-3
Cc1cc(NC(=O)COC(=O)[C@@H](NS(=O)(=O)c2ccc(Br)cc2)C(C)C)no1	3	111*	-6	94	6
Cc1ccc(C)c(S(=O)(=O)N2CCN(Cc3cc4c(cc3O)OCO4)CC2)c1	.	.	.	95	.
OC(COc1cccc2ccccc12)CN1CCN(c2cccc(Cl)c2)CC1 (stereo unspecified)	11	0	52*	103	-21
C[C@H](NC(=O)c1nc[nH]c1C(=O)N[C@@H](Cc1ccccc1)C(=O)OC(C)(C)C)c1ccccc1	5	11	54*	106	-21
CCOC(=O)C(=Cc1cc(=O)c(OC)co1)C(=O)OCC	19	94*	2	.	-20
